# Measurements as given in PubChem BioAssay (NCATS).
# Results filed as inconclusive are left out. A call without a number means that no potency is given here. Activity calls are given as the source filed them. Calls come from the whole dose curve.
# Tests used:
# [1] = Primary qHTS for inhibitors of SARS-S pseudo-typed particle cell entry (AID 1479145); note: nearly all actives have a fitted effect of over 45% in size; note: potency is the fitted concentration of half-maximal effect
# [2] = Primary qHTS for Huh7 cytotoxicity: counterscreen for inhibitors of MERS-S pseudotyped particle cell entry (AID 1479147)
# [3] = Primary qHTS for inhibitors of MERS-S pseudo-typed particle cell entry (AID 1479149); note: nearly all actives have a fitted effect of over 60% in size; note: potency is the fitted concentration of half-maximal effect
# [4] = Primary qHTS for Vero E6 cytotoxicity: counterscreen for inhibitors of SARS-S pseudo-typed particle cell entry (AID 1479150); note: potency is the fitted concentration of half-maximal effect
# [5] = Confirmatory qHTS for VERO E6 Cytotoxicity Assay: Counterscreen for SARS-CoV-2 CPE Assay (AID 1508605); note: series mostly up to about 20 µM; nearly all actives have a fitted effect of over 60% in size
# [6] = Confirmatory qHTS for activators (rescue) of SARS-CoV-2 Cytopathic Effect (CPE) (AID 1508606); note: potency is the fitted concentration of half-maximal effect; nearly all actives have a fitted effect of over 70% in size
Compound,Potency [1],Potency [2],Potency [3],Potency [4],Potency [5],Potency [6]
C[C@H](N)[C@H](O)c1cccc(O)c1,inactive,inactive,inactive,inactive,,
CCOC(=O)n1ccn(C)c1=S,inactive,inactive,inactive,inactive,,
CC1=C(CC(=O)O)c2cc(F)ccc2/C1=C\c1ccc(S(C)=O)cc1 (stereo unspecified),inactive,inactive,inactive,inactive,,
CCN(CC)CC(=O)Nc1c(C)cccc1C(=O)OC,inactive,inactive,inactive,inactive,,
CSc1ccc(C(=O)c2[nH]c(=O)[nH]c2C)cc1,inactive,inactive,inactive,inactive,,
Cc1ccc(C(=O)Oc2ccc(C(O)CNC(C)(C)C)cc2OC(=O)c2ccc(C)cc2)cc1 (stereo unspecified),inactive,inactive,inactive,inactive,,
O=C(O)c1cn(-c2ccc(F)cc2)c2cc(N3CCNCC3)c(F)cc2c1=O,inactive,inactive,inactive,inactive,,
Cc1[nH]c(C)c(Cl)c(=O)c1Cl,inactive,inactive,inactive,inactive,,
Nc1nc2ncc(CNc3ccc(C(=O)N[C@@H](CCC(=O)O)C(=O)O)cc3)nc2c(=O)[nH]1,inactive,inactive,inactive,inactive,,
Cc1c(F)cc2c(=O)c(C(=O)O)cn3c2c1CCC3C (stereo unspecified),inactive,inactive,inactive,inactive,,
C[C@]1(Cn2ccnn2)[C@H](C(=O)O)N2C(=O)C[C@H]2S1(=O)=O,inactive,inactive,inactive,inactive,,
C=Cc1c(C)c2cc3[nH]c(cc4nc(cc5nc(cc1[nH]2)C(C)=C5CCC(=O)O)C(CCC(=O)O)=C4C)c(C)c3C=C,inactive,inactive,inactive,inactive,,
NS(=O)(=O)c1cc2c(cc1Cl)NC(CSCc1ccccc1)=NS2(=O)=O,inactive,inactive,inactive,inactive,,
CN(C)CCN(Cc1cccs1)c1ccccn1,inactive,inactive,inactive,inactive,,
CCO[C@@H]1O[C@H](C(COCc2ccccc2)OCc2ccccc2)[C@H](OCc2ccccc2)[C@H]1O (stereo partly specified),inactive,inactive,inactive,inactive,,
O=C(CCCN1CCN(c2ccccn2)CC1)c1ccc(F)cc1,inactive,inactive,inactive,inactive,,
c1ccc(CN(CC2=NCCN2)c2ccccc2)cc1,inactive,inactive,inactive,inactive,,
COC(=O)C1=C(C)NC(COC(N)=O)=C(C(=O)OC(C)C)C1c1cccc(Cl)c1Cl (stereo unspecified),inactive,inactive,inactive,inactive,,
Oc1c(Cl)cc(Cl)c(Cl)c1Cc1c(O)c(Cl)cc(Cl)c1Cl,2.82 µM (active),inactive,3.55 µM (active),5.62 µM (active),,
C/C=C/c1ccc(OC)cc1,inactive,inactive,inactive,inactive,,
CC(=O)Oc1c(C)c(C)c2c(c1C)CC[C@@](C)(CCC[C@H](C)CCC[C@H](C)CCCC(C)C)O2,inactive,inactive,inactive,inactive,,
CC(=O)N(CC(=O)N(C)C)c1ccccc1,inactive,inactive,inactive,inactive,,
CC(=O)O[C@H]1C[C@@H]2CC[C@@H]3[C@H](CC[C@@]4(C)[C@H]3C[C@H]([N+]3(C)CCCCC3)[C@@H]4OC(C)=O)[C@@]2(C)C[C@@H]1N1CCCCC1,inactive,inactive,inactive,inactive,,
Cc1cccc(N(C)C(=S)Oc2ccc3ccccc3c2)c1,inactive,inactive,inactive,inactive,,

Compound,Potency [1],Potency [2],Potency [3],Potency [4],Potency [5],Potency [6]
O=C(Nc1ccc([N+](=O)[O-])cc1)Nc1ccc([N+](=O)[O-])cc1,inactive,inactive,inactive,inactive,,
CCCCOc1ccc(OCCCN2CCOCC2)cc1,inactive,inactive,inactive,inactive,,
C/C(=C(/OCCOc1ccc(Cl)cc1)c1ccc(Cl)cc1Cl)n1ccnc1,inactive,inactive,inactive,inactive,,
C[C@]12CCC(=O)C=C1CC[C@@H]1[C@@H]2[C@@H](O)C[C@@]2(C)[C@H]1CC[C@]2(O)C(=O)CO,inactive,inactive,inactive,inactive,,
C/C=C/c1ccc(O)c(OC)c1,inactive,inactive,inactive,inactive,,
CC[N+]1(CC)CCC(=C(c2ccccc2)c2ccccc2)C1C (stereo unspecified),inactive,inactive,inactive,inactive,,
CC(=O)CCC(=O)O,inactive,inactive,inactive,inactive,,
CCOC(=O)C(C)(C)Oc1ccc(Cl)cc1,inactive,inactive,inactive,inactive,,
CC1(C)OC[C@@H](COC(=O)CCc2ccc(OC[C@@H](O)CNCCNC(=O)N3CCOCC3)cc2)O1,inactive,inactive,inactive,inactive,,
COCCc1ccc(OCC(O)CNC(C)C)cc1 (stereo unspecified),inactive,inactive,inactive,inactive,,
O=C1c2cccc(O)c2C(=O)c2c(O)cccc21,inactive,inactive,inactive,inactive,,
O=C(NN1CCCC1)NS(=O)(=O)c1ccc(Cl)cc1,inactive,inactive,inactive,inactive,,
CCN1CCN(c2cc(-c3ccc(F)cc3)c3c(n2)CCCCCC3)CC1,inactive,inactive,inactive,inactive,,
O=c1cc(CO)occ1O,inactive,inactive,inactive,inactive,,
NCCNC(=O)c1ccc(Cl)cn1,inactive,inactive,inactive,inactive,,
CCOc1c(N2CCOCC2)cnn(C)c1=O,inactive,inactive,inactive,inactive,,
CC1(C)O[C@@H]2C[C@H]3[C@@H]4CCC5=CC(=O)CC[C@]5(C)[C@@]4(F)[C@@H](O)C[C@]3(C)[C@]2(C(=O)CCl)O1,inactive,inactive,inactive,inactive,,
O=C1OC2(c3ccccc31)c1cc(I)c(O)c(I)c1Oc1c2cc(I)c(O)c1I,inactive,inactive,inactive,inactive,,
C#C[C@]1(O)CC[C@H]2[C@@H]3CCc4cc(OC)ccc4[C@H]3CC[C@@]21C,inactive,inactive,inactive,inactive,,
C[N+](C)(C)CCCCCCCCCC[N+](C)(C)C,inactive,inactive,inactive,inactive,,
C[N+]12CCC(CC1)C(OC(=O)C(O)(c1ccccc1)c1ccccc1)C2 (stereo unspecified),inactive,inactive,inactive,inactive,,
CC(O)Cn1cnc2c1c(=O)n(C)c(=O)n2C (stereo unspecified),inactive,inactive,inactive,inactive,,
CNC(=O)c1cnn(-c2nc(N)c3ncn([C@@H]4O[C@H](CO)[C@@H](O)[C@H]4O)c3n2)c1,inactive,inactive,inactive,inactive,,
CCC(=O)O[C@]1(C(=O)SCF)[C@H](C)C[C@H]2[C@@H]3C[C@H](F)C4=CC(=O)C=C[C@]4(C)[C@@]3(F)[C@@H](O)C[C@@]21C,inactive,inactive,inactive,inactive,,

Compound,Potency [1],Potency [2],Potency [3],Potency [4],Potency [5],Potency [6]
COC(=O)Nc1nc2ccc(Sc3ccccc3)cc2[nH]1,inactive,inactive,inactive,inactive,,
CC1(C)O[C@@H]2C[C@H]3[C@@H]4C[C@H](F)C5=CC(=O)C=C[C@]5(C)[C@H]4[C@@H](O)C[C@]3(C)[C@]2(C(=O)CO)O1,inactive,inactive,inactive,inactive,,
CCOC(=O)c1ccc(C#Cc2ccc3c(c2)C(C)(C)CCS3)nc1,inactive,inactive,inactive,inactive,,
C#C[C@]1(O)CC[C@H]2[C@@H]3CCC4=CC(=O)CC[C@@H]4[C@H]3CC[C@@]21C,inactive,inactive,inactive,inactive,,
CCCCNc1cc(C(=O)O)cc(S(N)(=O)=O)c1Oc1ccccc1,inactive,inactive,inactive,inactive,,
CCCc1ncc(C[n+]2ccccc2C)c(N)n1,inactive,inactive,inactive,inactive,,
CCCn1cnc2c1c(=O)n(CCCCC(C)=O)c(=O)n2C,inactive,inactive,inactive,inactive,,
COc1nc(C)nc(Cl)c1NC1=NCCN1,inactive,inactive,inactive,inactive,,
CCCCN(CCN(CCCC)C(=O)N1CCOCC1)C(=O)N1CCOCC1,inactive,inactive,inactive,inactive,,
COc1ccc(-c2cc(C(F)F)nn2-c2ccc(S(N)(=O)=O)cc2)cc1F,inactive,inactive,,inactive,,
CCOC(=O)Cn1cccc1-c1nc(-c2ccc(OC)cc2)c(-c2ccc(OC)cc2)s1,14.1 µM (active),inactive,,inactive,,
O=C(OCC(COC(=O)c1cccnc1)(COC(=O)c1cccnc1)COC(=O)c1cccnc1)c1cccnc1,inactive,inactive,inactive,inactive,,
c1ccc([C@H]2CN3CCSC3=N2)cc1,inactive,inactive,inactive,inactive,,
CCC(CN)=C(c1ccccc1)c1ccccc1,inactive,inactive,,inactive,,
CC(C)C(=O)Nc1cccc(C2CN3CCSC3=N2)c1 (stereo unspecified),inactive,inactive,,inactive,,
CC(C)(C)c1ccc(C(O)CCCN2CCC(C(O)(c3ccccc3)c3ccccc3)CC2)cc1 (stereo unspecified),inactive,inactive,,inactive,,
C[N+]1(CC2COC(c3ccccc3)(C3CCCCC3)O2)CCCCC1 (stereo unspecified),inactive,inactive,,inactive,,
O=C(O)CNC(=O)c1ccccc1I,inactive,inactive,,inactive,,
NCCc1ccc(O)c(O)c1,inactive,inactive,inactive,inactive,,
CN(C)CC/C=C1\c2ccccc2Sc2ccc(Cl)cc21,10 µM (active),inactive,25.1 µM (active),inactive,inactive,8.91 µM (active)
N[C@H]1CN(c2c(F)cc3c(=O)c(C(=O)O)cn(C4C[C@@H]4F)c3c2Cl)CC12CC2 (stereo partly specified),inactive,inactive,inactive,inactive,,
CCOC(=O)C1=C(C)NC(C)=C(C(=O)OCC)C1c1ccccc1/C=C/C(=O)OC(C)(C)C,inactive,inactive,,inactive,,
CCOC(=O)C1=C[C@]2(CC)CCCN3CCc4c(n1c1ccccc41)[C@@H]32,inactive,inactive,,inactive,,
Cc1nc(C2CCCCC2)c(-c2ccc(S(N)(=O)=O)c(F)c2)o1,inactive,inactive,inactive,inactive,,
